Data taken from PubChem BioAssay (NCATS).
Where “and” joins values, the source holds several entries; their conditions need not be identical. Identical values can stand only once. Inconclusive results are not listed. Calls of active or inactive are those of the source. Calls come from the whole dose curve; as a rule, active = well fitted inhibition curve with a large enough effect; inconclusive = small, poorly fitted or top-dose-only effect; inactive = flat fitted curve, though single readings scatter.

Key:
[1] = test system: PC49; assay: qHTS profiling for inhibitors of Plasmodium falciparum proliferation (AID 504749);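 note: 0% = DMSO vehicle and full inhibition = artemisinin control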; conditions: P. falciparum in erythrocytes, SYBR Green DNA, 72 h; series mostly up to 28.7 µM
How it was run: (§1)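 P. falciparum-infected erythrocytes (0.3% parasitemia, 2.5% hematocrit final) were exposed to compounds for 72 h at 37 C in 5% CO2, then lysed with SYBR Green buffer overnight at room temperature; parasite DNA fluorescence was normalized to artemisinin and DMSO controls.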

[2] = test system: SC27B; assay: as above; conditions: P. falciparum in erythrocytes, SYBR Green DNA, 72 h; series mostly up to 28.7 µM
How it was run: as §1

[3] = test system: TAB109; assay: as above; conditions: P. falciparum in erythrocytes, SYBR Green DNA, 72 h; series mostly up to 28.7 µM
How it was run: as §1

[4] = test system: TAB113; assay: as above; conditions: P. falciparum in erythrocytes, SYBR Green DNA, 72 h; series mostly up to 28.7 µM
How it was run: as §1

[5] = test system: TAB165; assay: as above; conditions: P. falciparum in erythrocytes, SYBR Green DNA, 72 h; series mostly up to 28.7 µM
How it was run: as §1

[6] = test system: W2; assay: as above; conditions: P. falciparum in erythrocytes, SYBR Green DNA, 72 h; series mostly up to 28.7 µM
How it was run: as §1

[7] = test system: CRL-7250; assay: Cytotoxic Profiling of Annotated Libraries Using Quantitative High-Throughput Screening (AID 1296008); conditions: Five cell lines viability, CellTiter-Glo ATP luminescence, 48-72 h; max response: active compounds read low; for max response: % is set by controls: 0 for no effect and ±100 for the full control effect
How it was run: (§2)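 Compounds were pin-transferred onto cells and incubated 48 or 72 hr at 37 degree Celsius, 95% humidity. CellTiter-Glo was added, plates sat 10 min at room temperature, then ATP-coupled luminescence was imaged as the viability read-out.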

[8] = test system: HEK293; assay: as above; conditions: Five cell lines viability, CellTiter-Glo ATP luminescence, 48-72 h; max response: active compounds read low
How it was run: as §2

[9] = test system: HaCat; assay: as above; conditions: Five cell lines viability, CellTiter-Glo ATP luminescence, 48-72 h; max response: active compounds read low
How it was run: as §2

[10] = test system: KB-3-1; assay: as above; conditions: Five cell lines viability, CellTiter-Glo ATP luminescence, 48-72 h; max response: active compounds read low
How it was run: as §2

[11] = test system: NIH3T3; assay: as above; conditions: Five cell lines viability, CellTiter-Glo ATP luminescence, 48-72 h; max response: active compounds read low
How it was run: as §2

[12] = test system: HACAT; assay: qHTS assay to identify novel small-molecules to repurpose for Merkel cell carcinoma treatment (AID 1296009); conditions: MCC and control cell lines, CellTiter-Glo viability, 72 h
How it was run: (§3)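 Cells exposed to NPC (8-point) and MIPE (11-point) compound dilutions for 72 hr at 37 degree celsius; viability read by CellTiter-Glo luminescence, normalized to no-cell and DMSO in-plate controls.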

[13] = test system: MCC-13; assay: as above; conditions: MCC and control cell lines, CellTiter-Glo viability, 72 h; series mostly up to 46 µM
How it was run: as §3

[14] = test system: MCC-26; assay: as above; conditions: MCC and control cell lines, CellTiter-Glo viability, 72 h; series mostly up to 46 µM
How it was run: as §3

[15] = test system: MKL-1; assay: as above; conditions: MCC and control cell lines, CellTiter-Glo viability, 72 h; series mostly up to 46 µM
How it was run: as §3

[16] = test system: MKL-2; assay: as above; conditions: MCC and control cell lines, CellTiter-Glo viability, 72 h; series mostly up to 46 µM
How it was run: as §3

[17] = test system: UISO; assay: as above; conditions: MCC and control cell lines, CellTiter-Glo viability, 72 h; series mostly up to 46 µM
How it was run: as §3

[18] = test system: WaGa; assay: as above; conditions: MCC and control cell lines, CellTiter-Glo viability, 72 h; series mostly up to 46 µM
How it was run: as §3

[19] = test system: HEK293T; assay: as above; conditions: MCC and control cell lines, CellTiter-Glo viability, 72 h; at 44.8 µM (top of the series) unless noted
How it was run: as §3

[20] = test system: NIH3T3; assay: as above; conditions: MCC and control cell lines, CellTiter-Glo viability, 72 h; at 44.8 µM (top of the series) unless noted
How it was run: as §3

[21] = at 44.8 µM (top of the series) unless noted
Note: nearly all actives have a fitted effect of over 60% in size.

OC(Cn1cncn1)(Cn1cncn1)c1ccc(F)cc1F
inactive: Potency [1] | Potency [2] | Potency [3] | Potency [4] | Potency [5] | Potency [6] | max response [7] 2.49% and -1.86% | max response [8] -0.0788% and -5.53% | max response [9] -29.4% | outcome [9] | max response [10] -2.5% and 5.59% | max response [11] -0.561% and -16.4% | outcome [12, 21] | Potency [13] | Potency [14] | Potency [15] | Potency [16] | Potency [17] | Potency [18]

CCn1cc(C(=O)O)c(=O)c2cc(F)c(N3CCN(C)CC3)cc21
inactive: Potency [1] | max response [7] -3.59% | outcome [7] | max response [9] -4.37% | outcome [9] | max response [10] 2.67% and -1.65% | max response [11] -2.14% | outcome [11] | outcome [12, 21] inactive [at 17.4 µM] | outcome [19] inactive [at 17.4 µM] | Potency [13] | Potency [14] | Potency [15] | Potency [16] | outcome [20] inactive [at 17.4 µM] | Potency [17] | Potency [18]

CCn1cc(C(=O)O)c(=O)c2cc(F)c(N3CCNCC3)nc21
inactive: Potency [1] | Potency [2] | Potency [4] | max response [7] -4.45% and -16.8% | max response [8] -5.1% | outcome [8] | max response [9] -2.73% | outcome [9] | max response [10] -1.65% and 0.264% | outcome [11] | outcome [12, 21] | outcome [19] | Potency [13] | Potency [15] | Potency [16] | outcome [20] | Potency [17] | Potency [18]

O=P(O)(O)C(O)(Cc1cccnc1)P(=O)(O)O
inactive: Potency [1] | Potency [2] | Potency [3] | Potency [4] | Potency [5] | Potency [6] | max response [7] -3.74% and -13.5% and 3.83% | max response [8] -6.47% and -0.4% | outcome [8] | max response [9] -18.6% | outcome [9] | max response [10] 16.5% and 4.21% and 6.74% | max response [11] -4.1% and 0.573% | outcome [11] | outcome ([12]; at 4.96 µM (top of the series)) | outcome ([12]; at 44.8 µM (top of the series)) | outcome [19] | Potency [13] | Potency [14] | Potency [15] | Potency [16] | outcome [20] | Potency [17] | Potency [18]

CCC(=O)O[C@]1(C(=O)SCF)[C@H](C)C[C@H]2[C@@H]3C[C@H](F)C4=CC(=O)C=C[C@]4(C)[C@@]3(F)[C@@H](O)C[C@@]21C
inactive: outcome [7] | max response [8] 1.44% and 1.99% | max response [9] 0.77% | outcome [9] | max response [10] 26.7% | outcome [10] | max response [11] 1.81% and -2.44% | outcome [12, 21] | Potency [13] | Potency [14] | Potency [15] | Potency [16] | Potency [17] | Potency [18]
